The supplement of paper PMC8540655
Values without a mark were called inactive.

System: Aedes aegypti larvae
Assay: larval motility relative to same well at 0 h (fraction); higher = more motile (less active compound), active = 0.4 or less
Conditions: 10 µM
Procedure, shortened: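 Aedes aegypti larvae, hatched in pond salt solution with yeast at 25 °C and collected after 18–24 h, were dispensed at about 10 per well (100 µL) in 96-well plates. Compounds were tested at 10 µM, 1% v/v DMSO, with solvent and larvicide control wells on each plate. INVAPP movies (200 frames, 100 ms intervals) were recorded at 0, 2 and 24 h. Relative motility is each well's score divided by its 0 h score, median of three independent larval batches.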

Structure (SMILES) | larval motility (2 h) | larval motility (24 h)
CC[C@@H]1C(=O)OC[C@@H]1Cc1cncn1C | 1.22 | 0.972
CCOc1ccc(/C=N/NC(=O)C2CC2c2ccc(C(C)(C)C)cc2)cc1OCC (centres undefined) | 1.29 | 1.4
Clc1cccc(-c2nnc(-c3ccccc3)o2)c1 | 0.402 | 0.691
COc1ccc(CNC(=O)C(NS(=O)(=O)c2ccc3nc(C)sc3c2)C(C)C)cc1 (centres undefined) | 0.329 (active) | 0.365 (active)
CC(C)n1cnc2c(NCc3ccccc3)nc(NCc3ccccc3)nc21 | 1.3 | 1.42
CN(Cc1ccc(C(C)(C)C)cc1)Cc1cccc2ccccc12 | 0.508 | 0.64
Cc1cc(NS(=O)(=O)c2ccc(-c3ccc(F)cc3F)cc2)no1 | 0.769 | 0.77
O=[N+]([O-])c1cn(Cc2nc(O)nc(O)c2Br)cn1 | 0.834 | 0.417
CCNC(=O)Nc1cc(-c2ccccc2)c(-c2cncc(C(=O)O)c2)cn1 | 0.236 (active) | 0.433
c1ccc(-c2nnc3c4ccccc4c(N4CCNCC4)nn23)cc1 | 0.808 | 1.34
O=C(O)c1cc(-c2ccccc2)nc2ccccc12 | 0.53 | 0.971
Cc1nc(Nc2ccc(F)cc2)nc(N2CCc3ccccc3C2C)c1C (centres undefined) | 0.774 | 0.644
O=C(NC(=O)N1CCCc2ccccc21)c1ccc(Cl)cc1Cl | 0.529 | 0.89
O=C1NC(=O)C(Br)=C1Br | 0.672 | 0.484
O=C(O)/C=C/C=C/c1cccc(Oc2cc(Cl)cc(Cl)c2)c1 | 1.55 | 0.995
O=C(NCc1ncc(C(F)(F)F)cc1Cl)c1c(Cl)cccc1Cl | 1.3 | 1.42
Cc1ncc([N+](=O)[O-])n1CC(O)CN1CCOCC1 (centres undefined) | 1.3 | 0.789
CCc1nc(N)nc(N)c1C#CC(C)c1cc(OC)cc(-c2ccncc2)c1 (centres undefined) | 0.87 | 0.417
Nc1nc2c(Cc3cccnc3)c[nH]c2c(=O)[nH]1 | 0.722 | 0.771
OC[C@@H]1CC[C@H](n2cnc3c(O)ncnc32)O1 | 1.15 | 0.963
O=C(CC1Sc2ncnn2C1=O)Nc1ccc(Br)cc1 (centres undefined) | 0.859 | 0.722

Structure (SMILES) | larval motility (2 h) | larval motility (24 h)
C[C@@H](O)[C@H](N)C(=O)NS(=O)(=O)c1cccc(-c2ccc3[nH]ncc3c2)c1 | 0.665 | 0.913
CCCCc1ccc(S(=O)(=O)Nc2cc(C)on2)cc1 | 0.511 | 0.633
O=C(NCc1ccc2c3c(cccc13)C(=O)N2)c1cccs1 | 0.944 | 0.861
Nc1nc(N)c2c(Sc3ccccc3)cccc2n1 | 1.24 | 0.982
O=C(O)c1ccccc1Sc1ncnc2sc3c(c12)CCC3 | 0.968 | 0.722
NC(=O)c1ccc(I)c([N+](=O)[O-])c1 | 0.749 | 0.429
O=C(O)C(Cc1c[nH]c2ccccc12)N1C(=O)c2ccccc2C1=O (centres undefined) | 1.75 | 1.18
Nc1nc2c(ncn2/C=C2/CC2(CO)CO)c(=O)[nH]1 | 0.842 | 0.573
CCN(CC)S(=O)(=O)c1ccc(Cl)c(C(=O)Nc2sc3c(c2C#N)CCCC3)c1 | 1.52 | 2.15
CC#C[C@]1(O)CC[C@H]2[C@@H]3CCC4=CC(=O)CCC4=C3[C@@H](c3ccc(N(C)C)cc3)C[C@@]21C | 0.693 | 0.826
O=C1NC(=S)N/C1=C\c1cc(Br)cc(Br)c1O | 0.761 | 0.843
CCc1nc2ccccn2c1C(=O)NCc1ccccc1 | 1.39 | 0.997
COC(=O)Nc1nc2cc(S(=O)c3ccccc3)ccc2[nH]1 (centres undefined) | 0.769 | 0.934
CC(C)Nc1nc2cc(Cl)c(Cl)cc2n1[C@H]1O[C@@H](CO)[C@H](O)[C@@H]1O | 1.1 | 0.602
COc1ccc2nc(-c3ccccc3)cc(O)c2c1 | 1.08 | 0.908
NC(=S)N/N=C/c1ncccc1N | 0.987 | 0.773
N[C@@H]1CN(c2c(F)cc3c(=O)c(C(=O)O)cn([C@@H]4C[C@@H]4F)c3c2Cl)CC12CC2 | 0.745 | 1.11
CCCC(=O)OCCc1ccccc1 | 0.51 | 0.648
CCNC(=O)Nc1cn2c(-c3ncc(CC)cn3)cc(-c3cccnc3)cc2n1 | 0.892 | 0.894
CCOCc1nc2c(N)nc3ccccc3c2n1CC(C)(C)O | 1.09 | 0.906
O=C1CCC(N2C(=O)c3ccccc3C2=O)C(=O)N1 (centres undefined) | 1.17 | 1.13
